Assay outcomes deposited in PubChem by The Scripps Research Institute Molecular Screening Center.
Sampled rows, rich in hits. Any-hit rate of the full collection: about 1.1%.
MOR-DOR inv ag = inverse agonist of human OPRM1-OPRD1 heterodimerization; cell-based MOR-DOR heterodimer luminescence, inverse agonism; P35372+P41143; AID 504357; inhibition, % at 9.3 µM; 340,000 compounds, 0.21% hits; in the data active = inhibition above about 22%, passing the limit was not always enough
MOR-DOR ag-1 = OPRM1-OPRD1 heterodimerization agonism. P35372+P41143. cells, luminescence. activation, % at 9.3 µM. 340,000 compounds, 0.3% hits. AID 504326
HTR5A inv ag = HTR5A inverse agonism, opioid heterodimer counter-screen; P47898; HTR5A cell line, luminescence; inhibition, % at 9.3 µM; 340,000 compounds, 0.083% hits; AID 504634; in the data active = inhibition mostly above about 23%, no sharp cut-off; inactive = mostly below about 18%
HTR5A ag = counter-screen for OPRM1-OPRD1 agonists: human HTR5A agonism; P47898; HTR5A agonist assay, luminescence, cell-based; activation, % at 9.3 µM; 340,000 compounds, 0.61% hits; AID 504692; in the data active = activation mostly above about 9.5%, no sharp cut-off; inactive = mostly below about 7.6%
MOR-DOR ag-2 = counter-screen for HTR5A agonists: OPRM1-OPRD1 heterodimerization agonism | shares compounds with HTR5A ag | activation, % at 9.3 µM | 800 compounds, 13% hits | AID 504913 | U2OS counter-screen cells, complementation luminescence, 3 h
HTR5A ag confirm = HTR5A (human) agonism, confirmation; HTR5A agonist cell assay, luminescence; shares compounds with HTR5A ag; activation, % at 9.3 µM; AID 504915; 800 compounds, 17% hits; in the data active = activation above about 17%
A number is an active result; 0 = inactive; - = no result given. Cut-off read from the data, not from the text of the source, unless noted: active = activation above about 18%; inactive = the rest.

SMILES | MOR-DOR inv ag | MOR-DOR ag-1 | HTR5A inv ag | HTR5A ag | MOR-DOR ag-2 | HTR5A ag confirm
C=CCn1c(SCC(=O)NCC2CCCO2)nc2c([nH]c3ccccc32)c1=O (stereo not given) | 0 | 0 | 0 | 0 | - | -
O=C(Nc1ccc(Cl)cc1)N1CCC(CO)(Cc2ccccc2)CC1 | 0 | 0 | 0 | 0 | - | -
CN(Cc1ccccc1Cl)C(=O)c1cnccc1C(F)(F)F | 0 | 0 | 0 | 15 | 0 | 0
COc1ccc(C(=O)NCc2c(C)nn(Cc3ccccc3)c2C)cc1S(=O)(=O)N1CCOCC1 | 0 | 0 | 0 | 17 | 0 | 0
Cc1ccccc1NC(=O)C(=O)NCCc1c[nH]c2ccccc12 | 0 | 0 | 0 | 34.7 | 0 | 61.0
C/C(=N\NC(=O)CNc1cccc(C)c1)c1ccc(Br)s1 | 0 | 0 | 0 | 25 | 0 | 34
Cc1cc[n+](Cc2ccccc2)c(N)c1 | 0 | 0 | 0 | 14 | 55 | 0
COc1ccccc1N1CCN(C(=O)C2CCN(C(=O)c3cccc(Cl)c3)CC2)CC1 | 0 | 0 | 0 | 0 | - | -
c1ccc2c(NCCc3c[nH]c4ccccc34)c3ccccc3nc2c1 | 0 | 0 | 0 | 17.3 | 0 | 0
COc1ccc(NC(=S)N2CCCN(Cc3cccc(Cl)c3)C2)cc1 | 0 | 0 | 0 | 48 | 167 | 0
CC1Cc2ccccc2N1C(=O)COC(=O)c1n[nH]c(=O)c2ccccc12 (stereo not given) | 0 | 0 | 0 | 40 | 0 | 0
CC(=O)NCCNC(=O)c1ccc(Cn2c(=O)[nH]c3ccsc3c2=O)cc1 | 0 | 0 | 0 | 0 | - | -
CN(c1ccccc1)S(=O)(=O)c1cccc(C(=O)NCCc2c[nH]c3ccccc23)c1 | 0 | 0 | 0 | 26.7 | 57.0 | 0
O=C(Nc1cccc(Cl)c1)Nc1cc(S(=O)(=O)N2CCCCC2)ccc1Cl | 0 | 0 | 0 | 0 | - | -
CN(CC(=O)Nc1ccc(Cl)cc1)C(=O)CCc1nc2sc3c(c2c(=O)[nH]1)CCCC3 | 0 | 0 | 0 | 21 | 0 | 0
Cc1nn(C(C)C(=O)NC(C)CCc2ccccc2)c(=O)c2cc3occc3n12 (stereo not given) | 0 | 0 | 0 | 0 | - | -
CN(CCO)c1ccc(-c2nn(C)c(=O)c3ccccc23)cc1[N+](=O)[O-] | 0 | 0 | 0 | 0 | - | -
CC(C)(C)c1ccc(C(=O)O/N=C(\N)c2ccccn2)cc1 | 0 | 0 | 0 | 57 | 0 | 0
O=S(=O)(N/N=C\C=C\c1ccccc1)c1ccc(Br)cc1 | 0 | 0 | 0 | 19 | 0 | 0
CCOCCCNC(=O)c1cc2c(s1)-c1ccccc1SC2 | 0 | 0 | 0 | 0 | - | -
NCCCCc1ccc2ccc3cccc4ccc1c2c34 | 0 | 0 | 0 | 16.2 | 0 | 0
COc1ccc(/C=N/NC(=O)CNS(=O)(=O)c2ccccc2)cc1 | 0 | 0 | 0 | 21 | 0 | 0
OC1CCN(c2cc(-c3ccccc3)nc3cc(-c4ccc(F)cc4)nn23)CC1 | 0 | 0 | 0 | 0 | - | -
CCCCN(C)CCNC(=O)C1CCN(S(=O)(=O)c2cccc3nsnc23)CC1 | 0 | 0 | 0 | 0 | - | -
OC(c1ccc(F)cc1)(C1CCCCC1)C(CN1CCOCC1)c1ccccc1 (stereo not given) | 0 | 0 | 0 | 0 | - | -
SMILES | MOR-DOR inv ag | MOR-DOR ag-1 | HTR5A inv ag | HTR5A ag | MOR-DOR ag-2 | HTR5A ag confirm
Cc1ccc(NC(=O)COC(=O)C2CCN(c3ccc(C(F)(F)F)cn3)CC2)cc1 | 0 | 0 | 0 | 0 | - | -
COc1ccc(-c2csc(NC(C)c3nc4cc(C(=O)NCCCO)ccc4n3Cc3ccc(C)cc3)n2)cc1 (stereo not given) | 0 | 0 | 0 | 30 | 0 | 38
COc1cc(NC(=O)COc2ccccc2[N+](=O)[O-])ccc1NC(=O)c1cccs1 | 0 | 0 | 0 | 16 | 0 | 0
CCOc1ccc(NC(=O)Nc2ccon2)cc1 | 0 | 0 | 0 | 0 | - | -
COC(=O)c1ccc(-c2cc(C(=O)O)c3cc4c(cc3n2)OCCO4)cc1 | 0 | 0 | 0 | 17 | 0 | 0
CC(=O)c1cccc(NC(=O)COc2ccccc2)c1 | 0 | 0 | 0 | 15 | 0 | 0
CCCN1CCN(CCCNC(=O)Cn2nc(C)n3c(cc4cc(F)ccc43)c2=O)CC1 | 0 | 0 | 0 | 0 | - | -
O=C(CNS(=O)(=O)c1ccccc1)N1CCN(c2ccccc2)CC1 | 0 | 0 | 0 | 16 | 0 | 0
CC(C)c1c(C(=O)N/N=C/c2ccc(OCc3ccc(F)cc3)cc2)nnn1-c1nonc1N | 0 | 0 | 0 | 15 | 0 | 0
Nc1ccc(C(=O)N/N=C/c2cccc(Oc3ccccc3)c2)cc1 | 0 | 0 | 0 | 22.8 | 0 | 27.5
COc1ccc2nnc(-c3ccccc3)n2n1 | 0 | 0 | 0 | 0 | - | -
COc1ccc(C(=O)N2CCN(c3ccccc3Cl)CC2)cc1S(=O)(=O)NC1CC1 | 0 | 0 | 0 | 18 | 96 | 0
O=C(O)c1nccnc1C(=O)NCCc1c[nH]c2ccccc12 | 0 | 0 | 0 | 15.9 | 0 | 0
CN(C(=O)c1cccc(NC(=O)Cc2ccc(NC(=O)C3CCCN(C(=O)CCc4ccccc4)C3)cc2)c1)C1CCCC1 (stereo not given) | 0 | 0 | 0 | 0 | - | -
COc1ccc(-c2ccc(NCCN3CCOCC3)nn2)cc1OC | 0 | 0 | 0 | 0 | - | -
CCOc1cccc(C2/C(=C(/O)c3ccc4c(c3)CC(C)O4)C(=O)C(=O)N2CCCn2ccnc2)c1 (stereo not given) | 0 | 0 | 0 | 0 | - | -
O=C(N/N=C/c1ccc(O)cc1)c1ccc(COc2cc(Cl)ccc2Cl)o1 | 0 | 0 | 0 | 14.4 | 41.1 | 0
COc1cccc(C(=O)NCCS(=O)(=O)N2CCC(C)CC2)c1 | 0 | 0 | 0 | 0 | - | -
CCOC(=O)/C=C/[C@H]1CCc2cccc(Cl)c2O1 | 0 | 0 | 0 | 0 | - | -
Cc1nc(NC(=O)COc2ccccc2)sc1C(=O)Nc1cccc(Cl)c1 | 0 | 0 | 0 | 18 | 0 | 0
CC(C(=O)OCC(=O)N1CCN(c2ccccc2)CC1)N1C(=O)c2ccccc2C1=O (stereo not given) | 0 | 0 | 0 | 19 | 0 | 0
C/C(=N\NC(=O)CNc1ccccc1)c1ccccc1 | 0 | 0 | 0 | 18 | 0 | 0
Cn1c(/C=C/c2ccccc2)nc2ccccc2c1=O | 0 | 0 | 0 | 0 | - | -
c1ccc2c(c1)nc(N1CCOCC1)c1ccccc12 | 0 | 0 | 0 | 19 | 0 | 0
CC(C)OC(=O)CSc1nnc2c(n1)[nH]c1ccc(F)cc12 | 0 | 0 | 0 | 0 | - | -
SMILES | MOR-DOR inv ag | MOR-DOR ag-1 | HTR5A inv ag | HTR5A ag | MOR-DOR ag-2 | HTR5A ag confirm
Cc1ccc(-n2c(O)c(C=NC3CCS(=O)(=O)C3)c3ccccc3c2=O)cc1C (stereo not given) | 0 | 0 | 0 | 15 | 0 | 0
O=C(CN1C(=O)c2cccc([N+](=O)[O-])c2C1=O)NCc1ccccc1 | 0 | 0 | 0 | 0 | - | -
CC1(C)Cc2c(C#N)c(N3CCN(C(=O)c4ccco4)CC3)nc(-c3ccco3)c2CS1 | 0 | 0 | 0 | 18 | 0 | 0
COc1ccc(C(=O)CC(=O)C(=O)NCCc2cccc(C)c2)cc1 | 0 | 0 | 0 | 16 | 0 | 0
CC(C)(C)C1CCC(=NNS(=O)(=O)c2ccc(Br)cc2)CC1 (stereo not given) | 0 | 0 | 0 | 20.6 | 0 | 0
CN(C(=O)c1cccc(NC(=O)Cc2ccc(NC(=O)C3CCCN(C(=O)CCc4ccccc4)C3)cc2)c1)C1CCC1 (stereo not given) | 0 | 0 | 0 | 20 | 0 | 0
